Data from PubChem BioAssay (NCI).
Compounds without any hit were thinned out: in the full panel of roughly 79,000, 15% have a hit. Active and inactive are the calls of the source. No stated cut-off is given here; in the data, active means growth inhibition above about 70%; inactive means the rest.

Legend:
[1] = NCI Yeast Anticancer Drug Screen. Data for the rad50 strain (AID 155);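 further: 0% = growth of vehicle-only cultures of the same strain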; details: S. cerevisiae rad50 strain growth inhibition; at 50.0 µM; active compounds read high
How it was run: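 Compounds were tested on a yeast strain with an engineered DNA damage repair alteration; the reported value is growth inhibition normalised to vehicle treatment.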

[2] = NCI Yeast Anticancer Drug Screen. Data for the mec2-1 strain (AID 157); details: S. cerevisiae mec2-1 strain, at 50.0 µM, active compounds read high
How it was run: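 Readout is yeast growth inhibition, normalised to vehicle-treated controls, in the mec2-1 strain exposed to compound.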

[3] = NCI Yeast Anticancer Drug Screen. Data for the sgs1 mgt1 strain (AID 161);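 further: 0% = growth of cultures given vehicle only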; details: S. cerevisiae sgs1 mgt1 strain, at 50.0 µM, active compounds read high
How it was run: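 Compounds are added to genetically altered yeast, and growth is compared with cultures given vehicle alone to give percent inhibition.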

[4] = NCI Yeast Anticancer Drug Screen. Data for the cln2 rad14 strain (AID 165);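 further: 0% = growth equal to vehicle treated cultures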; details: S. cerevisiae cln2 rad14 strain, at 50.0 µM, active compounds read high
How it was run: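 Relative to vehicle controls, growth inhibition of compound-treated cln2 rad14 yeast was recorded.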

[5] = NCI Yeast Anticancer Drug Screen. Data for the bub3 strain (AID 167); details: S. cerevisiae bub3 mutant strain, at 50.0 µM, active compounds read high
How it was run: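 Growth of a checkpoint-deficient yeast mutant is measured after compound exposure. Values represent inhibition relative to vehicle.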

[6] = NCI Yeast Anticancer Drug Screen. Data for the mlh1 rad18 strain (AID 175); details: S. cerevisiae mlh1 rad18 strain growth inhibition; at 50.0 µM; active compounds read high
How it was run: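 Test agents were incubated with a yeast strain of defined genotype (DNA damage repair defect). Inhibition of growth was derived by comparison with vehicle-exposed cultures.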

Measured: growth inhibition

NNC(=O)c1ccc(Cl)c(Cl)c1
inactive: [1] -1.1% | [2] -13.3% | [3] -0.9% | [4] 2.85% | [5] -16.3% | [6] -23.8%

CCOC(=O)Cc1ccccn1
inactive: [1] 5.8% | [2] -22.5% | [3] -37.7% | [4] -14.3% | [5] -14.9% | [6] -6%

CC(C)(C)NC(=O)Oc1ccc(-c2ccccc2)cc1
inactive: [1] 4.75% | [2] 26.6% | [3] 33% | [4] -4.45% | [5] 18.2% | [6] 32.9%

CCCCNc1nc(Cl)nc(C(F)(F)F)c1N
inactive: [1] 7.35% | [2] 2.45% | [3] 6.55% | [4] -29.8% | [5] 1.4% | [6] 1.35%

Cc1ccccc1N1CCN(CC(O)Cc2ccccc2)CC1 (stereo unspecified)
inactive: [1] 19.6% | [2] 10% | [3] 12.1% | [4] -6.85% | [5] 15.1% | [6] 21.1%

COCc1ccccc1P(c1ccccc1COC)c1ccccc1COC
inactive: [1] 31% | [2] 18.9% | [3] 42% | [4] 16.2% | [5] 10.5% | [6] 36%

S=c1nc(-c2cccnc2)[nH][nH]1
inactive: [1] 1.6% | [2] 0.5% | [3] 0.7% | [4] 0.8% | [5] 1.55% | [6] 3.85%

CC1(C)CC(N2CCN(C3CC(C)(C)NC(C)(C)C3)CC2)CC(C)(C)N1
inactive: [1] -12.7% | [2] -19.6% | [3] -18.8% | [4] -8.3% | [5] -14.2% | [6] -29.6%

COc1ccc(/C(=N\N=C(N)N)C(c2ccc(OC)cc2)C2OC(=O)c3ccccc32)cc1 (stereo unspecified)
inactive: [1] -12.2% | [2] -4.85% | [3] -4.65% | [4] -64.8% | [5] 16% | [6] -18.7%

COc1ccc2c(c1)N(CC(C)CN(C)C)c1ccccc1S2 (stereo unspecified)
inactive: [1] 0.75% | [2] 25.7% | [3] -0.95% | [4] -3.75% | [5] 39.5% | [6] 11.4%

O=C(O)CCC1(C(=O)O)NCCc2c1[nH]c1ccccc21 (stereo unspecified)
inactive: [1] 8.1% | [2] 11.8% | [3] 5.1% | [4] 8.55% | [5] 7.9% | [6] 12.6%

COc1cc2c(c(OC)c1OC)-c1ccc(SC)c(=O)cc1[C@@H](NC(=O)CO)CC2
inactive: [1] 30% | [2] 14.3% | [3] 19.6% | [4] 19.6% | [5] 21.1% | [6] 22.2%

CN(C)CCCn1ncc(Sc2cc([N+](=O)[O-])ccc2N)c(Cl)c1=O
inactive: [1] 2.9% | [2] -6.35% | [3] -12.3% | [4] -8.25% | [5] -5.55% | [6] -6.9%

NC(=O)n1ncc(Cl)c(Cl)c1=O
inactive: [1] -7.25% | [2] -1.5% | [3] 2.1% | [4] 4.3% | [5] -1.8% | [6] 7.35%

Nc1nc(=S)c2ncn(C3OC(COC(=O)c4ccc([N+](=O)[O-])cc4)C(OC(=O)c4ccc([N+](=O)[O-])cc4)C3OC(=O)c3ccc([N+](=O)[O-])cc3)c2[nH]1 (stereo unspecified)
inactive: [1] 3.35% | [2] 3.35% | [3] -2.65% | [4] -1.7% | [5] -5.65% | [6] 14.3%

S=c1cc(S)sc2c1c(=S)sc1nc3ccccn3c(=S)c12
inactive: [1] -2.35% | [2] 28.6% | [3] 35.3% | [4] 18% | [5] 24.6% | [6] 45%

CCOC(=O)c1ccc(-c2cccs2)[nH]1
inactive: [1] -35.3% | [2] -1.25% | [3] 3.95% | [4] -1.25% | [5] 27% | [6] -11.9%

O=C(OCOC(=O)N1CCOCC1)N1CCOCC1
inactive: [1] 2.3% | [2] -7.25% | [3] 1% | [4] 17.6% | [5] -1.9% | [6] -5.2%

O=C1C=CC2(C=C1)OCC(=O)O2
inactive: [1] 6.15% | [2] 10.2% | [3] 3.25% | [4] 4.65% | [5] -3.1% | [6] 0.5%

CC(=O)Oc1ccc2c(c1)C(=O)CCCCCC(=O)O2
inactive: [1] 19.2% | [2] 4.2% | [3] 6.85% | [4] -0.25% | [5] -2.4% | [6] -10.8%

c1cc2c(cc1CC1CO1)OCO2 (stereo unspecified)
inactive: [1] -12.2% | [2] -11.7% | [3] 0.85% | [4] -18.4% | [5] -22.5% | [6] 15%

CCOc1ccc(CCC(=O)O)cc1
inactive: [1] 3.55% | [2] -9% | [3] -1.65% | [4] 2.8% | [5] -6.1% | [6] 12.1%

CCOC(OCC)C(=O)NC(C)c1ccc(O)c(OC)c1 (stereo unspecified)
inactive: [1] -20.8% | [2] 7.95% | [3] 0.2% | [4] -12.2% | [5] -7.4% | [6] 3.2%

C=CCc1cc(C)ccc1OC(=O)c1cc([N+](=O)[O-])cc([N+](=O)[O-])c1
inactive: [1] 2.85% | [2] -3.4% | [3] 4.55% | [4] -40% | [5] -6.6% | [6] 0.6%

COc1cccc2c1OCC1Cc3ccccc3OC21 (stereo unspecified)
active: [1] 72.2% | [3] 85.7% | [4] 72.2% | [6] 95.7%
inactive: [2] 45% | [5] 51.8%

CCc1cccc(CC)c1N=C(NC(=O)c1ccc(Br)cc1)SC
inactive: [1] -17.6% | [2] -16.5% | [3] -4.7% | [4] -6.75% | [5] -17.1% | [6] -5.65%

CCCC(C)(C)COC(=O)Cc1ccccc1
inactive: [1] 40.3% | [2] 42% | [3] 55.9% | [4] 23.8% | [5] 23.6% | [6] 46.2%

C/C=C/c1nc2ccccc2[nH]1
inactive: [1] -11.2% | [2] -2.45% | [3] -3% | [4] -2.45% | [5] -6.45% | [6] -0.95%

CCSC(=S)S
inactive: [1] -0.35% | [2] -23% | [3] -12.2% | [4] 7.15% | [5] 0.25% | [6] -0.3%

CCOC(=O)c1[nH]n(-c2ccccc2)c(=O)c1/C=N/C(=S)Nc1c(CC)cccc1CC
inactive: [1] -18.1% | [2] -29.2% | [3] -18.2% | [4] -13.2% | [5] -8.25% | [6] -15.1%

CC(=O)OCCn1c([N+](=O)[O-])cnc1/C=[N+](/C)[O-]
inactive: [1] 11.2% | [2] 16.9% | [3] 16.8% | [4] 1.9% | [5] 9.85% | [6] 33.3%

CC(C)(C)C1CCC(C2CC(C(C)(C)C)CCC2=O)CC1 (stereo unspecified)
inactive: [1] 2.75% | [2] -8% | [3] 1.65% | [4] 5.15% | [5] 5.7% | [6] 27.8%

COc1ccc(S(=O)(=O)O)cc1N
inactive: [1] -21.2% | [2] -15.9% | [3] -13.5% | [4] -5.15% | [5] -11.9% | [6] -3.95%

O=c1[nH]c2nc[nH]c(=O)c2[nH]1
inactive: [1] 0.25% | [2] -7.6% | [3] 5.1% | [4] -11.8% | [5] -6.05% | [6] 6.05%

[N-]=[N+]=Nc1ccccc1C(=O)N1C(=O)c2ccccc2C(=O)N(C(=O)c2ccccc2N=[N+]=[N-])c2ccccc21
inactive: [1] 1.35% | [2] 7.9% | [3] 0.8% | [4] 0.35% | [5] 11.9% | [6] -6.4%

COc1ccc(N2C(=O)C3c4[nH]c5ccc(OC)cc5c4C4CCC(C(C)(C)C)CC4C3C2=O)cc1 (stereo unspecified)
inactive: [1] 22.1% | [2] 12.6% | [3] -5.45% | [4] -24% | [5] 16.1% | [6] 20.5%

N#CC1(C#N)C(c2ccccc2)C1(C#N)C(N)=O (stereo unspecified)
inactive: [1] -13.2% | [2] 11.4% | [3] -22.9% | [4] -20.6% | [5] -6.7% | [6] -27.5%

Cc1cc(-c2ccc(NC(=O)c3cccc([N+](=O)[O-])c3)c(C)c2)ccc1NC(=O)c1cccc([N+](=O)[O-])c1
inactive: [1] -19.2% | [2] -26.7% | [3] 0.25% | [4] 15.3% | [5] 0.7% | [6] -14.3%

O=C(O)c1ccccc1C(=O)OC1CC2C=CC1C21CC1 (stereo unspecified)
inactive: [1] -12.2% | [2] -13.2% | [3] -15.3% | [4] -1.9% | [5] -6.2% | [6] -9.75%

CON1C(=O)c2ccccc2C1=O
inactive: [1] 1.15% | [2] 4% | [3] -7.85% | [4] -4.6% | [5] -22.4% | [6] -9.3%

O=C(O)C1CCCCC1C(=O)O.[NH-]C1CCC1.[NH2-].[Pt+2] (stereo unspecified)
active: [1] 99.2% | [2] 99.3% | [3] 99.4% | [4] 99.3% | [5] 99% | [6] 99.1%
